This is an account of results in PubChem BioAssay AID1345083 (National Center for Advancing Translational Sciences (NCATS), 2018).

Hit rate of the full screen: of about 94,000 compounds, about 6,200 (6.6%) were called active. Where a call stands in place of a potency, no number is given. Another 31% or so got no clear call; they are omitted. Calls follow the shape of the dose curve; as a rule, active = well fitted inhibition curve with a large enough effect; inconclusive = small, poorly fitted or top-dose-only effect; inactive = flat fitted curve, though single readings scatter. This excerpt belongs to a sample that is enriched for actives.
Potency is read from the fitted curve at half-maximal effect.

This test is described as follows: Cytotoxic Profiling in HEK 293 Cell Line of Diverse Libraries Using Quantitative High-Throughput Screening. Also: nearly all actives have a fitted effect of over 60% in size. The following applies: HEK 293 viability, ATP luminescence (CellTiter-Glo), 48-72 h; series mostly up to 115 µM. The procedure, abridged:
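CellTiter-Glo luminescence (cellular ATP) was read after 48 or 72 hr of compound exposure at 37 degree Celsius. Cells were HEK 293 plated at 250 cells/well.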
(In general: Cellular ATP, detected with luciferase, serves as a proxy for viable cell number.)
As to `Cc1ccc(-c2ccc3nnc(CNC(=O)c4ccncc4)n3n2)cc1C`, the Potency result is “inactive”. For the molecule `Cc1cccc2c(C3CCN(S(=O)(=O)c4cc(Cl)cc(Cl)c4)CC3)c[nH]c12`, the Potency was 25.1 µM (active). Consider `CN(C)C(=O)c1nc(-c2cccnc2)c2ccccn12`, for which the Potency result is “inactive”. The figure for `Cc1oc(-c2cccc(Oc3ccccc3)c2)nc1CN1CCOC(CCN)C1` (stereo not drawn) is 28.2 µM (active); for `Cc1cccc(Cl)c1NC(=O)Cn1c(C)cc2nc3n(c(=O)c21)CCCCC3` it is “inactive”. For the molecule `CCCS(=O)(=O)N1CCC(Nc2nccnc2OCC)CC1`, the Potency entry is “inactive”.

Take `CN1[C@@H](CCC(=O)NCc2ccccc2)CNC(=O)[C@@H]2[C@H]1CCN2Cc1csnn1`: the Potency result was “inactive”. Consider `CCCCCC(=O)Nc1nc2c(s1)C[C@@H]1[C@](C)(CO)[C@H](O)CC[C@@]1(C)[C@@H]2CC(=O)N1CCC(C(N)=O)CC1`, for which the Potency result is “inactive”. Then `COCCN(C)Cc1ccc(CC2CCN(C(=O)C3(c4ccc(OC)cc4)CC3)CC2)cc1`, with 39.8 µM (active); and `CCC(=O)N1CCC2(CC1)CC(N1CCN(CC(C)C)CC1)CCO2` (stereo not drawn), with “inactive”. With `CCNC(=O)O[C@@H]1CO[C@H]2[C@@H]1OC[C@@H]2NC(=S)Nc1cccc2ccccc12`, the Potency was 70.8 µM (active). On to `Cc1ccc(C)c(CNC(=O)c2ccc3c(c2)N(S(=O)(=O)c2ccccc2)CC3)c1`, for which the Potency entry is “inactive”. With `CN(C)CCN(C)C(=O)c1ccc2c(c1)NC(C)(COc1ccc3[nH]ccc3c1)CO2` (stereo not drawn), the Potency is 112 µM (active). `CN(CC1(C)CCOCC1)S(=O)(=O)C1CC1`: the Potency entry was “inactive”. `Cc1ccccc1CN1CCC2(C1)C(=O)N(C)C(=O)N2C` (stereo not drawn): the Potency entry was “inactive”. As to `O=C1NCc2ccccc2CC12CCCN(Cc1ccc(F)cc1O)C2` (stereo not drawn), the Potency result is “inactive”. With `CC(C)Cc1cc(CNc2nc(C(C)(C)C)nc3c2cnn3C)no1`, the Potency was 35.5 µM (active).

As to `CN(CC1CCOC1)C(=O)c1ccccc1Br` (stereo not drawn), the Potency result was “inactive”.

For `Cc1ccccc1S(=O)(=O)N1CCN(C(=O)N2CC3CC(C2)[C@H]2CCCC(=O)N2C3)CC1` (stereo partly drawn), the Potency result was “inactive”.

For `Cc1noc(-c2ccccc2OC2CCN(C(=O)c3cnccc3C)C2)n1` (stereo not drawn), the Potency result is “inactive”. The entry for `COc1ccc(NC(=O)CCC2CCN(S(=O)(=O)c3ccc(C)cc3)CC2)cc1F` is “inactive”; for `CC(C)(C)c1cc(CC2(NCc3ccc(C#N)cc3)COC2)no1` it is “inactive”. For the molecule `CCCN1C(=O)[C@H]2CC[C@@H]1CN(C(=O)c1nc(-c3ccccc3)[nH]c1C)C2`, the Potency result is “inactive”. The entry for `CN1C(=O)c2cccn2CC1C(=O)NC1CCN(Cc2ccccc2)CC1` (stereo not drawn) is “inactive”; for `Cc1ccc(C2Cn3cnc(C(=O)N4CCC(C(=O)NCc5cccc(Cl)c5)CC4)c3CO2)cc1` (stereo not drawn) it is “inactive”. `O=C(c1ccccc1F)N1CCC2(CC1)C(=O)Nc1ccccc12`: the Potency entry is “inactive”. On to `CCOc1ccc(C(=O)N2CCC(n3cc(-c4nc(C)no4)nn3)C2)cc1` (stereo not drawn), for which the Potency entry is “inactive”. `CCN1CCCCC12Cc1ccccc1CN(S(C)(=O)=O)C2` (stereo not drawn): the Potency result is “inactive”. The entry for `COc1ccc(CN2CCC3(Cc4ccccc4CNC3=O)C2)cc1OC` (stereo not drawn) is “inactive”; for `CNc1ncc(C(=O)N[C@@H]2COCC[C@@H]2OCc2c(C)noc2C)cn1` it is “inactive”; for `COc1ccc(CN2C[C@H]3CN(Cc4ccc(NC(C)=O)cc4)CCN3C2=O)cc1` it is 89.1 µM (active). As to `OC1CC(c2cc(N3CCC(c4nnc5n4CCCCC5)CC3)ncn2)C1` (stereo not drawn), the Potency entry was “inactive”. `COCc1nnc2n1CCC(NC(=O)CCc1c(C)nn(C)c1C)CC2` (stereo not drawn): the Potency entry was “inactive”. As to `O=C(NC1CCCC1)NC1CC(c2nnc(CO)n2C2CC2)C1` (stereo not drawn), the Potency result was “inactive”.

As to `CCNC(=O)N1CCC(n2c(C)cnc2C2CCC2)CC1`, the Potency entry was “inactive”. Take `CC1=C[C@@H](CNC2CC2)[C@H](C(C)C)C[C@H]1Cc1nnc(-c2ccc(C)cc2)o1`: the Potency is 50.1 µM (active). Regarding `COc1ccc2c(c1)OCC(C(=O)N1CCCN(c3ncccn3)CC1)C2` (stereo not drawn), the Potency result is “inactive”. Regarding `CC1(c2noc(C3CCOCC3)n2)CCN(Cc2c(F)cccc2Cl)CC1`, the Potency entry is “inactive”. As for `COc1ccc(CNC(=O)c2cc3n(n2)CC(c2ccc4c(c2)OCO4)OC3)c(OC)c1` (stereo not drawn), the Potency is 35.5 µM (active). On to `CN(Cc1ccc(OC(F)(F)F)cc1)Cc1ccc(-c2ccccc2)cc1`, for which the Potency result is “inactive”. As for `Cc1cccc(-c2noc([C@@H]3Cc4nc[nH]c4CN3C(=O)CCC(=O)O)n2)c1`, the Potency result is “inactive”. The entry for `CNC(=O)N1CCCC1c1nc(C2CN(C(=O)c3nccn3C)C2)no1` (stereo not drawn) is “inactive”; for `Cc1ccc2c(n1)N(C)[C@H](CO)CCN(Cc1ccccc1C)C2` it is 89.1 µM (active). Then `CC1CCC2(CC1)NC(=O)N(CC(=O)NCc1ccco1)C2=O` (stereo not drawn), with “inactive”; and `Cn1cccc1C(=O)N[C@H]1C[C@@H](C(=O)O)N(C(=O)CSCC(=O)N2C[C@@H](NC(=O)c3cccn3C)C[C@H]2C(=O)O)C1`, with “inactive”. On to `Cc1cccc(-c2cnc3n[nH]c(-c4ccc5c(c4)OCO5)c3n2)c1`, for which the Potency is 70.8 µM (active). `CN1CCCN(C(=O)c2ccccc2)c2ccccc21`: the Potency entry is “inactive”. Turning to `COCCOC1CCOC2(CCN(C(=O)C3(c4ccc(OC)cc4)CC3)CC2)C1` (stereo not drawn), the Potency entry was “inactive”. As for `Cc1cnc(C2CCC2)n1CC1CCN(C(=O)c2ccncc2)C1` (stereo not drawn), the Potency result is “inactive”.

For the molecule `O=C1CCN(C(=O)C2CCN(C(=O)CCCc3ccccc3)CC2)CCCCCCN1`, the Potency entry was “inactive”. Take `COC[C@@H]1CN(Cc2c(C)n[nH]c2C)C[C@H]1c1nc(C)no1`: the Potency result was “inactive”.

Take `O=C(NCc1c[nH]c2ncccc12)c1ccccn1`: the Potency entry was “inactive”. As to `Cc1nccnc1N1CCC(c2nnc(CN3CCCC3)n2C)CC1`, the Potency result is “inactive”.

As to `Cc1nn(-c2ccccc2)c(C)c1CN1CCCC12Cc1ccccc1CNC2=O` (stereo not drawn), the Potency entry is “inactive”. Take `O=C(c1cccnc1)N1C[C@@H](F)[C@@H](OCc2nc3ccc(C(F)(F)F)cc3[nH]2)C1`: the Potency result was “inactive”. Take `CCc1nncn1C1CCN(S(=O)(=O)c2cc(F)ccc2OC)CC1`: the Potency entry is “inactive”. With `C[S+](=O)([O-])N1CC2(Cc3ccccc31)CN(C(=O)C1CC1)C2`, the Potency result was “inactive”. For `CNC(=O)[C@@H]1CN(Cc2ccncc2)C[C@H]1COC`, the Potency entry is “inactive”. Consider `COc1cc(OC)cc(C(=O)N2CCCC(n3cc(-c4nc(C(C)C)no4)nn3)C2)c1` (stereo not drawn), for which the Potency entry was “inactive”. Then `CN(Cc1cccnc1)C(=O)CCC[C@@H]1[C@H]2CCCN3CCC[C@@H](CN1C(=O)c1cccnc1)[C@@H]23`, with “inactive”; and `COc1ccc(-c2cccc(C(=O)NCc3cccc(Cl)c3)c2)nn1`, with 79.4 µM (active); and `Cn1nccc1CN1CCC(N2Cc3ccccc3C2=O)CC1`, with “inactive”.

With `CC1=C[C@@H](CNCC(C)C)[C@H](C(C)C)C[C@H]1Cc1nc2c(C)cccc2[nH]1`, the Potency was 39.8 µM (active). For `O=C(c1ccc(-n2cnnc2)cc1)N1CCC2(CCCO2)CC1`, the Potency entry is “inactive”. On to `O=C(CCC[C@@H]1[C@H]2CCCN3CCC[C@@H](CN1C(=O)c1cccnc1)[C@@H]23)NCCCc1ccccc1`, for which the Potency entry was “inactive”. For `CC(=O)N1CCN(C(=O)C[C@@H]2c3nc(NC(=O)c4cccs4)sc3C[C@@H]3[C@](C)(CO)[C@H](O)CC[C@]32C)CC1`, the Potency entry was “inactive”. Then `O=C1NCCCCCCN(S(=O)(=O)c2cccs2)[C@H]2CCCC[C@@H]12`, with “inactive”; and `NCc1ccccc1-c1ccc(F)cc1`, with “inactive”; and `CN(CC1CCOC1)S(=O)(=O)c1ccccc1C(F)(F)F` (stereo not drawn), with “inactive”. As for `O=C(c1nc(-c2cccnc2)c2cnccn12)N1CCN(c2ncccn2)CC1`, the Potency entry is “inactive”.

Take `Cc1noc(C)c1[S+](=O)([O-])N1CCn2c(nnc2C2CCCNC2)C1` (stereo not drawn): the Potency result is “inactive”. For `Cc1cc2nc3n(c(=O)c2n1CC(=O)Nc1cccc(C(F)(F)F)c1)CCCC3`, the Potency was 28.2 µM (active).

With `Cc1cc(C(=O)NCC2CCCN(Cc3nnc(-c4cccnc4)o3)C2)no1` (stereo not drawn), the Potency result was “inactive”. The entry for `COc1ccc(-n2nc(C3CCN(C(=O)c4ccc(C)cc4)CC3)[nH]c2=O)cc1` is “inactive”. As for `O=C(C1C2C(=O)N(C3CCCCCC3)C[C@@]23C=C[C@@H]1O3)N1CCS(=O)(=O)CC1` (stereo partly drawn), the Potency result is “inactive”. Consider `COc1ccc(CC(=O)N2CCC3(CC2)CC(O)CCO3)cc1OC` (stereo not drawn), for which the Potency entry is “inactive”.

Consider `Cc1nc(C)c(C(=O)N2CCCN(S(=O)(=O)c3ccccc3)CCC(=O)NCC2)s1`, for which the Potency entry was “inactive”. Then `Cn1nc(C2CCCN2C(=O)NC2CCCCC2)n(Cc2ccccc2)c1=O` (stereo not drawn), with “inactive”; and `O=C(N[C@@H]1CN(C(=O)c2ccc3nc[nH]c3c2)CC[C@@H]1CO)C1CC1`, with “inactive”; and `CC(C)NC(=O)N1CCCC1c1noc(COc2ccc(F)cc2)n1` (stereo not drawn), with “inactive”. As to `CCc1cc(=O)n(CC(=O)Nc2cc(OC)cc(OC)c2)c(N2CCOCC2)n1`, the Potency entry was “inactive”. Then `COCCn1c(=O)n([C@H]2CCCN(C(=O)c3cc(C)n(C)n3)C2)c2ncccc21`, with “inactive”; and `Cc1cccc(OCCc2noc(C3CCCN(Cc4ccccc4C#N)C3)n2)c1` (stereo not drawn), with 89.1 µM (active).

With `COC(=O)[C@H](Cc1ccc(OC)cc1)NC(=O)[C@H]1CN(C(=O)c2cccnc2)CCN1C(=O)NC1CCCCC1`, the Potency result was “inactive”. For `Cc1cc(C)n(Cc2cc(C(=O)N3CCSCC3)n[nH]2)n1`, the Potency result is “inactive”. The figure for `CN(C)c1ccc2ncc(Nc3ccccc3F)n2n1` is 112 µM (active); for `O=C(NCCn1cccc1-c1nc(-c2ccc3c(c2)OCO3)no1)c1cccc(F)c1` it is “inactive”. The entry for `NC(=O)[C@H](CCC(=O)O)NC(=O)[C@@]1(O)C[C@@H](O)[C@H](O)[C@@H](NS(=O)(=O)c2cccc(C(F)(F)F)c2)C1` is “inactive”; for `CCc1nc(-c2c3n(c(=O)n(CC(=O)NC4CCCCC4)c2=O)CCCC3)no1` it is “inactive”. For the molecule `COc1ccc(-c2ccnc(-c3nnc(C)n3C3CCN(C)CC3)c2)cc1OC`, the Potency result is “inactive”. The figure for `Cc1ccc(OCc2nc(C3CCN(C(=O)c4noc(C)c4CN4CCCCC4)CC3)no2)cc1` is 31.6 µM (active); for `O=C(NC1CCNC1)C1CCN(c2nc(-c3ccccc3)nc3c2CCC3)CC1` (stereo not drawn) it is 35.5 µM (active); for `CC1Oc2ccc(NC(=O)c3ccc([N+](=O)[O-])cc3)cc2CN(Cc2ccccc2)C1=O` (stereo not drawn) it is 31.6 µM (active). Consider `Cc1noc(C)c1[S+](=O)([O-])NC1CCN(Cc2ccc(-c3ccsc3)cc2)C1` (stereo not drawn), for which the Potency was 39.8 µM (active). Regarding `CC(=O)NCC(=O)N1Cc2ccccc2CC2(CCCN2Cc2cccnc2)C1` (stereo not drawn), the Potency result was “inactive”. The entry for `CC(C)CC(=O)N1CCC(Oc2ccccc2-c2nc(C3CCOCC3)no2)C1` (stereo not drawn) is “inactive”; for `O=C(C1NCCc2[nH]cnc21)N1CCc2nnc(-c3ccccc3)n2CC1` (stereo not drawn) it is “inactive”; for `O=[S+]1([O-])NCC2(CCN(CC3CC3)CC2)Oc2ncccc21` it is “inactive”.
